Several values for one entry are separate records, joined by “and”; a condition that tells them apart may be missing. Identical values can stand only once. Values without a mark were called inactive. Results filed as inconclusive are left out. Entries that show only a call come without a potency. A structure can be active in one record and inactive in another. Activity calls are given as the source filed them. Calls come from the whole dose curve; as a rule, active = well fitted curve in the direction sought with a large enough effect; inconclusive = small, poorly fitted or top-dose-only effect, or another doubt; inactive = no such curve, though single readings can be large; an effect the other way counts as inactive or inconclusive.
Assays:
[1] = qHTS for compounds that reverse cellular toxicity of Amyloid beta (A-beta) peptide in yeast: LOPAC Validation Assay (AID 720559)
In short: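 OD600 growth readout after 48 hr at 30 C; A-beta-toxic yeast plus pinned compounds in medium. Normalization: DMSO = negative, equimolar FeCl3 + clioquinol = positive.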

[2] = qHTS for Activators of Parkin Expression: LOPAC Validation Assay (NLuc Reporter) (AID 720572)
In short: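 NLuc signal, read 10 min after reagent and following a prior FLuc read, is normalized to DMSO (0) and positive controls (100%). Cells: neuronal Parkin-promoter coincidence reporter line; compounds tested 7-point, 24 h, 37 C, 5% CO2.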

[3] = biological target: T1, Hexokinase-4 (Homo sapiens) + Glucokinase regulatory protein (Homo sapiens) (UniProt P35557+Q14397); experiment: qHTS assay for inhibitors of recombinant human GCK-GKRP interaction: Diaphorase-coupled assay (AID 743205)
T1 sequence (P35557 whole entry, looked up): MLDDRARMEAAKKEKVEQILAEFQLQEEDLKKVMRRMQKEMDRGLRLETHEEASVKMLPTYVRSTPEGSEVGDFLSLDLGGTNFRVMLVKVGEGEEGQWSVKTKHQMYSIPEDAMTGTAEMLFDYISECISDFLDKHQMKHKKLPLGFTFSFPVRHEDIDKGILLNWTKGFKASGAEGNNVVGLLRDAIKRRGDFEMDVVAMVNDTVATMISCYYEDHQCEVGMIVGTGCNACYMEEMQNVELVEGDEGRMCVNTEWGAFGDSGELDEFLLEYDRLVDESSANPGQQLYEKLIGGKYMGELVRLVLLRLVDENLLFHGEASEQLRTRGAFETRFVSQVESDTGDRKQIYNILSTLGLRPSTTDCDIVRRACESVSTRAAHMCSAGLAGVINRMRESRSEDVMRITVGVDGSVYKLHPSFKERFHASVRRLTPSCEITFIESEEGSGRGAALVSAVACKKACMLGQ
T1 sequence (Q14397 whole entry, looked up): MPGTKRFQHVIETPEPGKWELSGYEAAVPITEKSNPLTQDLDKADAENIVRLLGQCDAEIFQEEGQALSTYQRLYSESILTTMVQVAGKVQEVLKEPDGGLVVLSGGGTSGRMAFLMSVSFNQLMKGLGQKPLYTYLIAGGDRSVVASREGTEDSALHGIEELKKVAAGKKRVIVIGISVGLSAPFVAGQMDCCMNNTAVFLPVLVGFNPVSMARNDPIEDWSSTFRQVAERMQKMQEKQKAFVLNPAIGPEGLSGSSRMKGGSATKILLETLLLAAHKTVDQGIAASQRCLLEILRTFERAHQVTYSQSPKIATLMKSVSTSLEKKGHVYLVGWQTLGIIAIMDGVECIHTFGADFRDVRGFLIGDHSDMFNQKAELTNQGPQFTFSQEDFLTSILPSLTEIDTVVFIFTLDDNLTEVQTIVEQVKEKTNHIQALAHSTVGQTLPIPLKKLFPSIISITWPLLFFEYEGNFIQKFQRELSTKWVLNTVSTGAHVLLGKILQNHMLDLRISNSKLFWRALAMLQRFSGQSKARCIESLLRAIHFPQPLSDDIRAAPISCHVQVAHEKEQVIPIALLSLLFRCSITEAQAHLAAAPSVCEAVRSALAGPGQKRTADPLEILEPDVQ
In short: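 Resorufin fluorescence (525/590 nm), read each minute over 30 min, reports GCK activity coupled via G6PDH and diaphorase. Reaction: 10 nM GST-GCK, 10 nM FLAG-GKRP, 5 mM glucose, 0.4 mM ATP, 0.15 mM NADP+, 0.1 mM resazurin.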

[4] = biological target: T1, Hexokinase-4 (Homo sapiens) + Glucokinase regulatory protein (Homo sapiens); experiment: qHTS assay for inhibitors of recombinant human GCK-GKRP interaction: ADP-Glo assay (AID 743206)
In short: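 Pin-transferred compounds meet a 15 nM GST-GCK/15 nM FLAG-GKRP/2 uM S6P mix (dispense concentrations). ATP is then added to 0.4 mM final with 5 mM glucose, and the reaction runs 60 min at room temperature. ADP is quantified luminescently.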

[5] = biological target: T1, Hexokinase-4 (Homo sapiens) + Glucokinase regulatory protein (Homo sapiens); experiment: qHTS assay for inhibitors of recombinant human GCK-GKRP interaction: HTRF assay (AID 743207); note: potency is the fitted concentration of half-maximal effect
In short: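 HTRF read-out (ex 320 nm; 615/665 nm emission) after 60 min RT equilibration of 5 nM GST-GCK, 5 nM FLAG-GKRP, 2 uM S6P, compound and anti-FLAG/anti-GST detection antibodies; signal normalized between DMSO wells with and without GCK.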

[6] = qHTS Assay for Identifying Gametocytocidal Compounds (AID 743244); note: potency is the fitted concentration of half-maximal effect;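 for max response: actives lower the fluorescent signal which means gametocytes are killed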; details: P. falciparum 3D7 stage III-V gametocytes, alamarBlue, 72 h; max response: hits give low values
In short: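 A resazurin-based viability read-out was applied to mature P. falciparum gametocytes: 72 h compound treatment, then 24 h dye incubation, with falling fluorescence signalling gametocytocidal effect.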

[7] = qHTS for Activators of Parkin Expression: LOPAC Validation Assay (FLuc Reporter) (AID 720573)
In short: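 FLuc luminescence read-out from a neuronal line expressing a Parkin-promoter-driven coincidence reporter. Cells treated 24 h at 37 C, 5% CO2 with compounds at 7 concentrations; signal increase normalized to DMSO and positive control.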

CCCCNc1c(C(=O)OCC)c(C)nc2c1cnn2CC
outcome [1]: inactive
Potency [2]: inactive
outcome [3]: inactive
outcome [4]: inactive
Potency [5]: inactive
max response [6]: -2.63% and 24%

c1cc(CN2CCCCC2)cc(OCCCNc2nc3ccccc3s2)c1
outcome [1]: inactive
Potency [2]: inactive
outcome [3]: inactive
outcome [4]: inactive
Potency [5]: inactive
max response [6]: -9.42%

O=C1NCN(c2ccccc2)C12CCN(CCCC(c1ccc(F)cc1)c1ccc(F)cc1)CC2
outcome [1]: inactive
Potency [2]: inactive
outcome [3]: inactive
outcome [4]: inactive
Potency [5]: inactive
Potency [6]: 10 µM (active)

C[C@@H](O)[C@H]1C(=O)N2C(C(=O)O)=C(SCCN=CN)C[C@H]12
outcome [1]: inactive
Potency [2]: inactive
outcome [3]: inactive
outcome [4]: inactive
Potency [5]: inactive
max response [6]: 3.85% and 8.18%

CCc1c(C)[nH]c2c1C(=O)C(CN1CCOCC1)CC2 (centres undefined)
outcome [1]: inactive
Potency [2]: inactive
outcome [7]: inactive
outcome [4]: inactive
Potency [5]: inactive
max response [6]: 2.02% and 26.2%

CSc1ccc(C(=O)c2[nH]c(=O)[nH]c2C)cc1
outcome [4]: inactive
Potency [5]: inactive
max response [6]: 9.34% and 5.87%

CN(C)C(=O)Oc1cccc([N+](C)(C)C)c1
outcome [1]: inactive
Potency [2]: inactive
outcome [4]: inactive
Potency [5]: inactive
max response [6]: 5.44% and 20.8%

CNC1(C)C2CCC(C2)C1(C)C (centres undefined)
outcome [1]: inactive
Potency [2]: inactive
outcome [7]: inactive
outcome [3]: inactive
outcome [4]: inactive
Potency [5]: inactive
max response [6]: 12.1% and 8.7%

CN(C)[C@@H]1C(=O)C(C(N)=O)=C(O)[C@@]2(O)C(=O)C3=C(O)c4c(O)ccc(Cl)c4[C@@H](O)[C@H]3C[C@@H]12
outcome [1]: inactive
Potency [2]: inactive
outcome [3]: inactive
outcome [4]: inactive
Potency [5]: 12.6 µM (active)
max response [6]: -7.62% and 22.4%

C[C@H](CS)C(=O)N1CCC[C@H]1C(=O)O
outcome [1]: inactive
Potency [2]: inactive
outcome [3]: inactive
outcome [4]: inactive
Potency [5]: inactive
max response [6]: -9.05% and 12%

CN(C)CC[C@@H](c1ccc(Br)cc1)c1ccccn1
outcome [4]: inactive
Potency [5]: inactive
max response [6]: -2.43% and 14.2%

COC(=O)C1=C(C)NC(C)=C(C(=O)OC(C)(C)CN(C)CCC(c2ccccc2)c2ccccc2)C1c1cccc([N+](=O)[O-])c1 (centres undefined)
outcome [1]: inactive
Potency [2]: inactive
outcome [4]: inactive
Potency [5]: inactive
max response [6]: 7.33% and 12.6%

CCOC(=O)c1cnc2c(cnn2CC)c1NN=C(C)C
outcome [1]: inactive
Potency [2]: inactive
outcome [4]: inactive
Potency [5]: inactive
max response [6]: 1.49% and 6.62%

O=C(O)CN(CCOCCOCCN(CC(=O)O)CC(=O)O)CC(=O)O
outcome [1]: inactive
Potency [2]: inactive
outcome [7]: inactive
outcome [3]: inactive
outcome [4]: inactive
Potency [5]: inactive
max response [6]: -5.05% and 25.1%

CC(=O)OCC1=C(C(=O)O)N2C(=O)[C@@H](NC(=O)Cc3cccs3)[C@H]2SC1
outcome [1]: inactive
Potency [2]: inactive
outcome [7]: inactive
outcome [3]: inactive
outcome [4]: inactive
Potency [5]: inactive
max response [6]: 2.41% and 26.5%

CCN1CCC[C@H]1CNC(=O)c1c(O)c(Cl)cc(Cl)c1OC
outcome [1]: inactive
Potency [2]: inactive
outcome [7]: inactive
outcome [4]: inactive
Potency [5]: inactive
max response [6]: 5.28% and 32.3%

NC/C=C/C(=O)O
outcome [1]: inactive
Potency [2]: inactive
outcome [7]: inactive
outcome [4]: inactive
Potency [5]: inactive
max response [6]: 18.4% and 29.6%

C[C@]12CCC(=O)C=C1CC[C@@H]1[C@@H]2CC[C@@]2(C)[C@H]1CC[C@]2(O)C(=O)CO
outcome [1]: inactive
Potency [2]: inactive
outcome [7]: inactive
outcome [3]: inactive
outcome [4]: inactive
Potency [5]: inactive
max response [6]: -4.53% and -8.22%

NC(=O)c1ncn([C@@H]2O[C@H](CO)[C@@H](O)[C@H]2O)c1O
outcome [1]: inactive
Potency [2]: inactive
outcome [7]: inactive
outcome [3]: inactive
outcome [4]: inactive
Potency [5]: inactive
max response [6]: 13.6%

CCCNC(C)C(=O)Nc1ccccc1C (centres undefined)
outcome [1]: inactive
Potency [2]: inactive
outcome [7]: inactive
outcome [4]: inactive
Potency [5]: inactive
max response [6]: 7.26% and 27.6%

CC(C)COCC(CN(Cc1ccccc1)c1ccccc1)N1CCCC1 (centres undefined)
outcome [1]: inactive
Potency [2]: inactive
outcome [7]: inactive
outcome [3]: inactive
outcome [4]: inactive
Potency [5]: inactive
Potency [6]: 22.4 µM (active)
max response [6]: 9.9%

C[N+](C)(C)CCCCCCCCCC[N+](C)(C)C
outcome [3]: inactive
outcome [4]: inactive
Potency [5]: inactive

CCn1cc(C(=O)O)c(=O)c2cc3c(cc21)OCO3
outcome [1]: inactive
Potency [2]: inactive
outcome [7]: inactive
outcome [3]: inactive
outcome [4]: inactive
Potency [5]: inactive
max response [6]: -6.25% and -3.93%
